Records with an inconclusive call do not appear. Active and inactive are the calls of the source.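 How the source made its calls, unless noted: active means normalized viability below 100% at a tested concentration; inactive means the rest.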
What was measured:
[1] = viability loss in pontine glioma line – cell-based, SU-DIPG-XVII, MIPE5.0, CellTiter-Glo, qHTS, dose response (AID 1347060; cut-off not given, nearly all actives have AC50 up to about 26 µM;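 on AC50: cells exposed to compound for 48 hours before viability readout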); details: CellTiter-Glo ATP luminescence
[2] = viability loss in pontine glioma line – cell-based, SU-DIPG-XIII, MIPE5.0, CellTiter-Glo, qHTS, dose response (AID 1347064; cut-off not given, nearly all actives have AC50 up to about 23 µM;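 on AC50: cells exposed to compound for 48 hours before the viability read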); details: CellTiter-Glo ATP luminescence
[3] = viability loss in pontine glioma line – cell-based, SU-DIPG-XXV, MIPE5.0, CellTiter-Glo, qHTS, dose response (AID 1347065; cut-off not given, nearly all actives have AC50 up to about 26 µM;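 further: cells exposed to compound for 48 hours before ATP readout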); details: CellTiter-Glo ATP luminescence
[4] = JHH-DIPG-1 glioma cell viability, MIPE5.0 library, CellTiter-Glo luminescence, qHTS (AID 1347067; cut-off not given, nearly all actives have AC50 up to about 26 µM;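 further: cells exposed to compound for 48 hours before readout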); details: JHH-DIPG-1 glioma viability, CellTiter-Glo ATP luminescence
[5] = growth inhibition of DIPG cells – cell-based, MIPE5.0 library, qHTS (AID 1347068; cut-off not given, nearly all actives have IC50 up to about 30 µM;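 on IC50: cells exposed to compound for 48 hours before viability readout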); details: SU-DIPG-XXV viability
[6] = viability loss with induced miR-34 in A549 – imaging, A549 dox-inducible miR-34, nuclei and caspase counts, primary screen (AID 1347080;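 active means compounds whose cell count with miR-34 switched on is under 0.7 times the count with it off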); details: A549 miR-34 inducible, Hoechst nuclei count, 48 h
[7] = MELAS cybrid and Rieske KO viability enhancers – cell-based, MELAS cybrids, Rieske KO mouse fibroblasts, CellTiter-Glo, primary screen (AID 1508586;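 active means mean z-score across replicates of 1.96 or higher in either the MELAS or the Rieske mutant cell line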;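 further: z relative to plate mean and SD of compound and empty wells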); details: low glucose
[8] = drug combination growth inhibition, ovarian cancer – cell-based, oncology-focused library, rucaparib conditional, profiling panel (AID 1508598); details: patient-derived ovarian cancer cells, CellTiter-Glo viability, 144 h, stronger effect = lower value
[9] = stronger effect = lower value, cell number ratio, induced over uninduced
[10] = measured here: relative caspase fold change +Dox/-Dox
[11] = measured here: total cells with miR-34 induction, stronger effect = lower value
[12] = measured here: total cells without miR-34 induction
[13] = MELAS cybrid survival, CellTiter-Glo 48 h, stronger effect = higher value
[14] = Rieske KO mouse fibroblast survival, CellTiter-Glo 72 h

CN(NC(=O)CC(=O)NN(C)C(=S)c1ccccc1)C(=S)c1ccccc1
5740: cell count [6, 12]
inactive: outcome [5] | fold change [6, 9] 0.813 | viability ([8]; at 0.000305 µM, OCI-C5x cells, with rucaparib 10 µM, 100% = cells with rucaparib alone) 121% | viability ([8]; at 0.000305 µM, OCI-C5x cells, without rucaparib) 108% | viability ([8]; at 0.00122 µM, OCI-C5x cells, with rucaparib 10 µM, 100% = cells with rucaparib alone) 135% | viability ([8]; at 0.00122 µM, OCI-C5x cells, without rucaparib) 131% | viability ([8]; at 0.00488 µM, OCI-C5x cells, with rucaparib 10 µM, 100% = cells with rucaparib alone) 143% | viability ([8]; at 0.00488 µM, OCI-C5x cells, without rucaparib) 129% | viability ([8]; at 0.0195 µM, OCI-C5x cells, with rucaparib 10 µM, 100% = cells with rucaparib alone) 151% | viability ([8]; at 0.0195 µM, OCI-C5x cells, without rucaparib) 131% | viability ([8]; at 0.0781 µM, OCI-C5x cells, with rucaparib 10 µM, 100% = cells with rucaparib alone) 140% | viability ([8]; at 0.0781 µM, OCI-C5x cells, without rucaparib) 122% | viability ([8]; at 0.313 µM, OCI-C5x cells, with rucaparib 10 µM, 100% = cells with rucaparib alone) 126% | viability ([8]; at 0.313 µM, OCI-C5x cells, without rucaparib) 133% | viability ([8]; at 1.25 µM, OCI-C5x cells, with rucaparib 10 µM, 100% = cells with rucaparib alone) 125% | viability ([8]; at 1.25 µM, OCI-C5x cells, without rucaparib) 123% | viability ([8]; at 5 µM, OCI-C5x cells, with rucaparib 10 µM, 100% = cells with rucaparib alone) 128% | viability ([8]; at 5 µM, OCI-C5x cells, without rucaparib) 121%
1.14: fold change [6, 10]
active: AC50 [1] 18.6 nM | AC50 [2] 9.34 nM | AC50 [3] 18.6 nM | AC50 [4] 5.25 nM | z-score [7, 13] 2.12 | viability ([8]; at 0.000305 µM, OCI-P5x cells, with rucaparib 20 µM, 100% = cells with rucaparib alone) 83.3% | viability ([8]; at 0.000305 µM, OCI-P5x cells, without rucaparib) 88% | viability ([8]; at 0.00122 µM, OCI-P5x cells, with rucaparib 20 µM, 100% = cells with rucaparib alone) 80.6% | viability ([8]; at 0.00122 µM, OCI-P5x cells, without rucaparib) 75.2% | viability ([8]; at 0.00488 µM, OCI-P5x cells, with rucaparib 20 µM, 100% = cells with rucaparib alone) 82.9% | viability ([8]; at 0.00488 µM, OCI-P5x cells, without rucaparib) 81.1% | viability ([8]; at 0.0195 µM, OCI-P5x cells, with rucaparib 20 µM, 100% = cells with rucaparib alone) 88.5% | viability ([8]; at 0.0195 µM, OCI-P5x cells, without rucaparib) 84.6% | viability ([8]; at 0.0781 µM, OCI-P5x cells, with rucaparib 20 µM, 100% = cells with rucaparib alone) 98.6% | viability ([8]; at 0.0781 µM, OCI-P5x cells, without rucaparib) 81% | viability ([8]; at 0.313 µM, OCI-P5x cells, with rucaparib 20 µM, 100% = cells with rucaparib alone) 96% | viability ([8]; at 0.313 µM, OCI-P5x cells, without rucaparib) 95.1% | viability ([8]; at 1.25 µM, OCI-P5x cells, with rucaparib 20 µM, 100% = cells with rucaparib alone) 82.2% | viability ([8]; at 1.25 µM, OCI-P5x cells, without rucaparib) 97.2% | viability ([8]; at 5 µM, OCI-P5x cells, with rucaparib 20 µM, 100% = cells with rucaparib alone) 99% | viability ([8]; at 5 µM, OCI-P5x cells, without rucaparib) 98%
-2.56: z-score [7, 14]
4660: cell count [6, 11]

Cc1ccc(C(=O)Nc2ccc(CN3CCN(C)CC3)c(C(F)(F)F)c2)cc1C#Cc1cnc2[nH]ncc2c1
active: AC50 [1] 41.7 nM | AC50 [2] 11.8 nM | AC50 [3] 26.3 nM | AC50 [4] 468 nM | IC50 [5] 332 nM
0.675: fold change [6, 10]
inactive: fold change [6, 9] 0.928 | z-score [7, 13] 0.831
506: cell count [6, 11]
-6.34: z-score [7, 14]
546: cell count [6, 12]

CCN1CCN(Cc2ccc(Nc3ncc(F)c(-c4cc(F)c5nc(C)n(C(C)C)c5c4)n3)nc2)CC1
2920: cell count [6, 12]
0.558: fold change [6, 10]
inactive: fold change [6, 9] 0.908
2650: cell count [6, 11]
active: AC50 [1] 5900 nM | AC50 [2] 7420 nM | AC50 [3] 6610 nM | AC50 [4] 8330 nM | IC50 [5] 23500 nM | z-score [7, 13] 5.9
-5.11: z-score [7, 14]

CCCc1c(OCCCOc2ccc(OCC(=O)O)cc2)ccc(C(C)=O)c1O
9670: cell count [6, 11]
1.33: fold change [6, 10]
inactive: outcome [1] | outcome [2] | outcome [3] | outcome [4] | outcome [5] | fold change [6, 9] 0.974
9930: cell count [6, 12]

CC(C)Oc1ccc(-c2nn([C@@H](C)c3oc4ccc(F)cc4c(=O)c3-c3cccc(F)c3)c3ncnc(N)c23)cc1F
inactive: outcome [1] | outcome [2] | outcome [3] | outcome [5]

O=C(c1ccc(NS(=O)(=O)c2cccc3cccnc23)cc1)N1CCN(CC2CC2)CC1
inactive: outcome [1] | outcome [2] | outcome [3] | outcome [5]

C=CC(=O)N1CC/C(=C\c2ccc(F)c([N+](=O)[O-])c2)C(=O)/C(=C/c2ccc(F)c([N+](=O)[O-])c2)C1
active: AC50 [1] 74.2 nM | AC50 [2] 59 nM | AC50 [3] 93.4 nM | IC50 [5] 186 nM

N#Cc1ccnc(N2C(=O)CC[C@H]2C(=O)N(c2cncc(F)c2)[C@H](C(=O)NC2CC(F)(F)C2)c2ccccc2Cl)c1
inactive: outcome [1] | outcome [2] | outcome [3] | outcome [5]

OC[C@H]1O[C@@H](S[C@@H]2O[C@H](CO)[C@H](O)[C@H](n3cc(-c4cccc(F)c4)nn3)[C@H]2O)[C@H](O)[C@@H](n2cc(-c3cccc(F)c3)nn2)[C@H]1O
inactive: outcome [1] | outcome [2] | outcome [3] | outcome [5]

CCOC(=O)[C@@]1(CCCCCCOc2ccc(Cl)cc2)CO1
inactive: outcome [1] | outcome [2] | outcome [3] | outcome [5]

N#CCC1(n2cc(-c3ncnc4[nH]ccc34)cn2)CN(C2CCN(C(=O)c3ccnc(C(F)(F)F)c3F)CC2)C1
inactive: outcome [1] | outcome [2] | outcome [3] | outcome [5]

Cc1c(F)ccc(C(=O)Nc2cc([N+](=O)[O-])ccc2N2CCN(C)CC2)c1Cl
inactive: outcome [2] | outcome [3] | outcome [5]
active: AC50 [1] 26300 nM
